Screening results: PubChem BioAssay, several laboratories
An excerpt weighted towards active compounds, which were near 2.5% of everything screened.
M18AAP inhibitor – blocks P. falciparum M18 aspartyl aminopeptidase; AID 1822; 290,000 compounds, 1.2% hits; recombinant PfM18AAP, H-Glu-NHMec fluorogenic cleavage; inhibition, % at 7.35 µM;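 active means inhibition above the campaign mean inhibition over all tested compounds plus 3 SD, cut at about 28% in these data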;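 further: 0% = plate median of test compound wells and 100% = 2 mM ZnCl2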
HDAC3 inh – inhibitors of human histone deacetylase 3; inhibition, % at 8.3 µM; O15379; recombinant HDAC3, fluorogenic peptide/trypsin coupled, fluorescence; 320,000 compounds, 0.15% hits; AID 2718; in the data active means inhibition above about 26%, passing the limit was not always enough
Target sequence (O15379 whole entry, looked up): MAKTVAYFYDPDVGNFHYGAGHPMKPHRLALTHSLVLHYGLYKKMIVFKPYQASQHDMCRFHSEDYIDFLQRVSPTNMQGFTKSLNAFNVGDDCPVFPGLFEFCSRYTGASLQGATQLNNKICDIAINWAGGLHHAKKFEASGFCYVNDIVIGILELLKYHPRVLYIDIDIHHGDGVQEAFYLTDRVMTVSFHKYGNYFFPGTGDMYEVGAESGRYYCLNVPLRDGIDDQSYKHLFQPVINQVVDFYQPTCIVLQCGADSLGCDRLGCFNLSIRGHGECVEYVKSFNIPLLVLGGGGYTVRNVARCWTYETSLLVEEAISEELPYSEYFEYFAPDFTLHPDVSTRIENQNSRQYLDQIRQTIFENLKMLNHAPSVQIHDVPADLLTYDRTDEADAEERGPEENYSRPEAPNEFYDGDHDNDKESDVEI
p97 ATPase inh – human p97 ATPase inhibition | P55072 | recombinant p97 ATPase, Kinase-Glo ATP luminescence, 3 h | inhibition, % at 8 µM | 220,000 compounds, 0.42% hits | AID 1481; in the data active means inhibition above about 15%;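 further: 0% = DMSO vehicle and 100% = wells lacking enzyme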
SUMO HTRF inh – SUMOylation inhibition; HTRF SUMOylation assay, SAE1/SAE2 + UBC9, in vitro; inhibition, % at 35 µM; P63279; 290,000 compounds, 0.36% hits; in the data active means inhibition above about 50%, passing the limit was not always enough
Target sequence (P63279 whole entry, looked up): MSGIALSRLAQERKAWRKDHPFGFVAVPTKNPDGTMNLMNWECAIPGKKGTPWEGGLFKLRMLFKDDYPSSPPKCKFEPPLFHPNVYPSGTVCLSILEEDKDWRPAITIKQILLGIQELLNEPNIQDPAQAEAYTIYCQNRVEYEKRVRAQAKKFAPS
PHOSPHO1 block – blocks human PHOSPHO1 phosphatase activity. Q8TCT1. recombinant PHOSPHO1, absorbance phosphatase assay. inhibition, % at 13.3 µM. 290,000 compounds, 1.1% hits; in the data active means inhibition above about 60%
G6PDH CS – inhibits Leuconostoc G6PDH, flagging false hits in G6PDH-based assays; 200,000 compounds, 0.12% hits; Purified L. mesenteroides G6PDH, diaphorase/resazurin coupled fluorescence, 45 min; inhibition, % at 5 µM; AID 1020; in the data active means inhibition above about 50%
Starred values were filed as active, the others as inactive; u = inconclusive; x = no result given.

SMILES | M18AAP inhibitor | HDAC3 inh | p97 ATPase inh | SUMO HTRF inh | PHOSPHO1 block | G6PDH CS
O=C(Nc1ccccc1O)c1ccc2c(c1)C(=O)N(Cc1ccco1)C2=O | -3.5 | 40.8* | x | 21.9 | 21.8 | x
O=C(CNC(=O)c1ccc(Br)cc1)OCc1cc([N+](=O)[O-])cc2c1OCOC2 | -1.4 | 6.5 | 11.3 | -14.2 | 68.1* | -1.4
CCOC(=O)c1ccc(S(=O)(=O)NC2CCC(C)CC2)cc1 (configuration not stated) | x | 1.9 | x | x | x | x
CCOc1ccc2nc3c(cc2c1)CN(CCCO)C(=NCCOC)S3 | 9.4 | -5.9 | -1.6 | -14.6 | 91.3* | 4.1
CCCn1c(=O)[nH]c(=O)c2c1nc(-c1cccs1)n2CCOC | -9.7 | -24.6 | 1.7 | 15.4 | 19.2 | 5.5
Cc1nc2ccc(Nc3nc4cc(S(=O)(=O)N5CCOCC5)ccc4o3)cc2s1 | 1.5 | 4.9 | -0.6 | 20.4 | 91.5* | 4.8
O=C(OCC(=O)N1N=C(c2ccc(Cl)cc2)CC1c1ccco1)c1cccnc1 (configuration not stated) | x | 1.5 | x | x | x | x
CC[C@@]1(O)C(=O)OCc2c1cc1n(c2=O)Cc2cc3c(N)cccc3nc2-1 | x | -7.4 | x | 94.6* | 4.5 | x
CCCC[n+]1ccn(C2=C([O-])c3ccccc3C(=O)/C2=N\S(=O)(=O)c2ccccc2)c1 | 2.2 | -2.4 | 6.8 | -2.7 | 6.1 | 56.3*
CCOC(=O)CSC1=C(C#N)C(C)C2=C(CCCC2=O)N1 (configuration not stated) | 13.6 | 6.9 | 3.9 | 3.0 | 15.3 | 2.5
Cc1nc2ccc(NC(=O)c3cc(S(=O)(=O)N4CCOCC4)ccc3C)cc2s1 | 4.9 | 2.3 | 0.2 | 38.2 | 1.9 | 8.8
CCOC(=O)c1sc(NC(=O)c2ccc(S(=O)(=O)N(C)C)cc2)nc1C | -0.7 | -6.6 | 5.8 | 3.6 | -24.5 | -2.5
C/C(=N/Nc1nc(-c2ccc(Cl)cc2)cs1)c1cccs1 | -4.3 | -1.4 | 0.6 | 9.2 | 92.4* | 0.0
N#Cc1ccccc1Cn1cc(/C=N/Nc2ccc([N+](=O)[O-])cn2)c2ccccc21 | 2.3 | 4.2 | 1.6 | 1.6 | 22.9 | 6.3
CCCn1c(SCC(=O)N2CC(=O)Nc3ccccc32)n[nH]c1=O | x | -8.1 | x | x | x | x
N/C(Cn1cncn1)=N\OC(=O)c1ccc(Cl)cc1 | 5.0 | 3.2 | 3.3 | 26.6 | 42.1 | 2.8
CCc1nnc(NC(=O)CCC(=O)N2CCN(S(=O)(=O)c3cc(Cl)ccc3OC)CC2)s1 | 5.0 | -0.7 | x | x | 69.7* | x
Oc1ccc(O)c(Cc2nc3ccccc3s2)c1 | -11.8 | -13.2 | 14.7* | -13.4 | -7.6 | -2.3
O=C(O)c1cccc(-c2ccc(/C=N/NC(=O)c3cccnc3)o2)c1 | -2.7 | -1.2 | -0.7 | 2.5 | 8.4 | -0.4
CCCn1c2ccccc2c2nnc(SC(CC)C(=O)Nc3cc(C)on3)nc21 (configuration not stated) | 2.2 | -1.2 | -6.2 | 15.4 | -1.9 | 1.7
Cc1cc2c(cc1S(=O)(=O)N1CCN(c3cccc(C)c3C)CC1)OCCN2C | 7.3 | 4.6 | x | 0.9 | -24.6 | x
CCOC(=O)CNC(=O)CSc1nc2nc(C)c(Br)cc2[nH]1 | 2.0 | 10.2 | 5.1 | 9.2 | 73.8* | -1.4
CC(C)c1ccc(-c2nc(N3CCCCC3)[nH]c(=O)c2C#N)cc1 | -2.2 | -3.2 | -0.6 | -30.3 | -22.9 | 9.0
CC(C)c1nc2cc(C(=O)N3CCN(c4cnccn4)CC3)ccc2o1 | -3.1 | 1.1 | x | -0.3 | 13.7 | x
CN(C)CCNC(=O)COc1ccc(C23CC4CC(CC(C4)C2)C3)cc1 | 8.3 | 2.8 | -1.9 | 8.1 | 66.2* | 2.8
SMILES | M18AAP inhibitor | HDAC3 inh | p97 ATPase inh | SUMO HTRF inh | PHOSPHO1 block | G6PDH CS
O=C(N/N=C/c1ccc(OC(F)F)cc1OC(F)F)NC1CCCCC1 | -4.3 | 29.2* | -8.7 | 14.0 | 31.7 | 2.7
Cc1c(Cl)cccc1NC(=O)Nc1cc(C(C)(C)C)on1 | 3.4 | 5.0 | x | -15.3 | 20.3 | x
CCOC(=O)C1=C(CSc2nc(C)cc(C)c2C#N)OC(N)=C(C#N)C1c1ccccc1 (configuration not stated) | -6.6 | -3.4 | 2.9 | 23.0 | 91.4* | 2.6
O=C(CC1S/C(=N/N=C/C=C/c2ccccc2)NC1=O)Nc1ccc(Cl)c(Cl)c1 (configuration not stated) | -12.9 | -0.3 | -0.6 | 67.9* | -12.5 | 0.3
O=C(CSc1ncn(-c2ccccc2)n1)Nc1ccc2c(c1)OCCO2 | 1.1 | -2.3 | 1.5 | 26.7 | 62.1* | 4.4
Cc1ccc(/C=C2\SC(=S)N(Cc3ccccc3)C2=O)o1 | 5.1 | -2.0 | 3.9 | 22.9 | 67.1* | 2.3
CN1CCN(S(=O)(=O)c2cccc(C(=O)Nc3sc4c(c3C(N)=O)CCCC4)c2)CC1 | 11.9 | 1.2 | 1.3 | 37.3 | 70.2* | 10.4
CCOc1ccc(-c2csc(N)c2C(=O)OC)cc1 | -34.9 | 0.7 | -7.5 | -10.7 | 61.5* | 17.3
NC(=O)CC(NC(=O)Cc1ccc(Br)cc1)c1ccc(NCCc2ccc(F)cc2)c([N+](=O)[O-])c1 (configuration not stated) | x | 4.5 | x | 44.7 | 15.8 | x
COc1ccc(N2CCN(C(=O)C3CCCN3S(=O)(=O)c3cccc4nsnc34)CC2)cc1 (configuration not stated) | -8.1 | u | x | 12.6 | 20.7 | x
O=[N+]([O-])c1ccccc1/C=N/n1c(-c2cccnc2)n[nH]c1=S | 7.5 | u | 5.8 | 10.0 | 7.1 | -3.1
OC1(c2ccccc2Cl)NN=C2CCCCCN21 (configuration not stated) | -16.0 | -1.2 | -3.3 | 14.7 | 22.8 | -0.4
CCC(Sc1nnc(-c2ccc(C)c(Cl)c2)n1CC)C(=O)Nc1nccs1 (configuration not stated) | -7.8 | -2.1 | 2.8 | 0.7 | 62.4* | 4.5
COc1ccc(C(=O)O/N=C(/c2ccccc2)c2ccncc2)cc1 | -7.3 | 44.4* | 4.9 | 11.0 | -15.2 | 17.7
O=C(C#Cc1ccccc1)c1cccc([N+](=O)[O-])c1 | 14.3 | -2.5 | 14.7* | 10.2 | 7.1 | 2.3
Fc1ccc(-n2c(-c3ccco3)n[nH]c2=S)cc1 | 15.5 | 9.8 | x | 9.3 | -135.6 | x
O=C(Cn1nnc(-c2ccccc2)n1)NCC(=O)Nc1ccc(F)c(F)c1F | x | 2.8 | x | x | x | x
COc1ccc(S(=O)(=O)N2CCC(C(=O)NCc3cccnc3)CC2)cc1Cl | -5.8 | 0.0 | x | -9.3 | 36.2 | x
c1cc(N2CCCC2)ccc1C(c1nnnn1C1CCCCC1)N1CCOCC1 (configuration not stated) | 20.0 | -2.1 | -5.2 | 9.0 | 92.2* | -6.6
Cc1ccc(C(=O)Nc2ccc(N3CCOCC3)nc2N2CCOCC2)cc1 | 28.4* | -1.3 | -2.0 | 1.4 | 38.6 | x
Cc1ccsc1C(=O)N1CCCC(C(=O)c2cc(F)ccc2F)C1 (configuration not stated) | -6.5 | x | 1.7 | 0.0 | 30.4 | 10.0
COc1nc(-c2ccc(Cl)cc2)ccc1-c1noc(-c2ccco2)n1 | -1.0 | -18.1 | -1.4 | 12.5 | 80.4* | 2.7
CCC(C)(C)NC(=O)C(c1ccc(OC)cc1)N(C(=O)CCC(=O)Nc1cc(C)on1)c1ccccc1F (configuration not stated) | -0.6 | 6.3 | x | -0.7 | 0.0 | x
